Shown is part of a subset that was picked to be rich in the strongest signals.

Test in all cases: glycan array binding signal (z-score within array); higher = stronger binding
For assay [1], the system named is Neu5Ac(a2-6)GalNAc(b1-4)GlcNAc6S. The settings on record: glycan notation: IUPAC condensed, linker removed. In a few lines: (§1)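 The binding signal is a Z-score computed within each array and averaged over linkers. Arrays of the same protein sequence at different concentrations or buffers were also averaged together. Data originate from 3228 arrays in the Consortium for Functional Glycomics database, kept only where the protein sequence was available.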

The test system of assay [2] is Neu5Ac(a2-8)Neu5Ac(a2-8)Neu5Ac(a2-3)Gal(b1-4)Glc. The settings on record: glycan notation: IUPAC condensed, linker removed. In short, it runs like this:
as §1

Another assay deals with Neu5Ac(a2-6)GalNAc. The settings on record: glycan notation: IUPAC condensed, linker removed. In short, it runs like this:
as §1

The test system of assay [3] is Neu5Ac(a2-6)GlcNAc(b1-4)GlcNAc. The following applies: glycan notation: IUPAC condensed, linker removed. In a few lines: as §1
The test system of assay [4] is Neu5Ac(a2-8)Neu5Ac(a2-3)Gal(b1-3)GalNAc(b1-4)[Neu5Ac(a2-3)]Gal(b1-4)Glc. The settings on record: glycan notation: IUPAC condensed, linker removed; mutation: R125K. In short, it runs like this: as §1
Assay [5] has as its system Neu5Ac(a2-8)Neu5Ac(a2-3)Gal(b1-4)GlcNAc. The settings on record: glycan notation: IUPAC condensed, linker removed; mutation: R125K. In short, it runs like this:
as §1

Assay [6] relates to Neu5Ac(a2-8)Neu5Ac(a2-3)Gal(b1-4)Glc. The following applies: glycan notation: IUPAC condensed, linker removed. In a few lines: as §1
Assay [7] relates to Neu5Ac(a2-8)Neu5Ac(a2-8)Neu5Ac(a2-3)[GalNAc(b1-4)]Gal(b1-4)Glc. The settings on record: glycan notation: IUPAC condensed, linker removed. In a few lines:
as §1

In assay [8] the test system is Neu5Ac(a2-8)Neu5Ac(a2-3)[GalNAc(b1-4)]Gal(b1-4)Glc. The following applies: glycan notation: IUPAC condensed, linker removed. In a few lines: as §1

Sequence of Regenerating Gene IV (Homo sapiens), Q9BYZ8 (Q9BYZ8 whole entry, looked up): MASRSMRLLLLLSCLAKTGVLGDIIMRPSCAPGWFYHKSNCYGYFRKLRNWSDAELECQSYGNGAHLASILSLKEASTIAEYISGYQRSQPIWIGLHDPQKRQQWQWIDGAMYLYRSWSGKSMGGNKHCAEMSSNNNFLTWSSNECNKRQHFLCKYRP
Sequence of PILRb (Mus musculus), Q2YSF2 (Q2YSF2 entry or part of it): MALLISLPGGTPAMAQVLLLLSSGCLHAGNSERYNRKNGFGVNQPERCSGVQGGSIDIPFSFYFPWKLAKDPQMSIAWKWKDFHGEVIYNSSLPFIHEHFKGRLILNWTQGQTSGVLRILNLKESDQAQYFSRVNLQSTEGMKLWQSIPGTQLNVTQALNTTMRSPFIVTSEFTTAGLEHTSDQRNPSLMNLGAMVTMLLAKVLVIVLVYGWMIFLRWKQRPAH
Sequence of CHI3L1 (Homo sapiens), P36222 (P36222 whole entry): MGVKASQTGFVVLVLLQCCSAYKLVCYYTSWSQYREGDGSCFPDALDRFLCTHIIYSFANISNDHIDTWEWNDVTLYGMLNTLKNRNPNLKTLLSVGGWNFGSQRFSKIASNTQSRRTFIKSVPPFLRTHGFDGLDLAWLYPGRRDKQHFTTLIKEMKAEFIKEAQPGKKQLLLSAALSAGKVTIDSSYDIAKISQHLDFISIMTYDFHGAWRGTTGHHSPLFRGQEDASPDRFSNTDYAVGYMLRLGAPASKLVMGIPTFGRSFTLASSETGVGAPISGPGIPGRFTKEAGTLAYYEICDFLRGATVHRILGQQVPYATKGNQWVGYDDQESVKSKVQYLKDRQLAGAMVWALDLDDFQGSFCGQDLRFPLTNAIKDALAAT
Sequence of Neurocan (Homo sapiens), O14594 (O14594 other isoform, or with tags, fused parts or gaps): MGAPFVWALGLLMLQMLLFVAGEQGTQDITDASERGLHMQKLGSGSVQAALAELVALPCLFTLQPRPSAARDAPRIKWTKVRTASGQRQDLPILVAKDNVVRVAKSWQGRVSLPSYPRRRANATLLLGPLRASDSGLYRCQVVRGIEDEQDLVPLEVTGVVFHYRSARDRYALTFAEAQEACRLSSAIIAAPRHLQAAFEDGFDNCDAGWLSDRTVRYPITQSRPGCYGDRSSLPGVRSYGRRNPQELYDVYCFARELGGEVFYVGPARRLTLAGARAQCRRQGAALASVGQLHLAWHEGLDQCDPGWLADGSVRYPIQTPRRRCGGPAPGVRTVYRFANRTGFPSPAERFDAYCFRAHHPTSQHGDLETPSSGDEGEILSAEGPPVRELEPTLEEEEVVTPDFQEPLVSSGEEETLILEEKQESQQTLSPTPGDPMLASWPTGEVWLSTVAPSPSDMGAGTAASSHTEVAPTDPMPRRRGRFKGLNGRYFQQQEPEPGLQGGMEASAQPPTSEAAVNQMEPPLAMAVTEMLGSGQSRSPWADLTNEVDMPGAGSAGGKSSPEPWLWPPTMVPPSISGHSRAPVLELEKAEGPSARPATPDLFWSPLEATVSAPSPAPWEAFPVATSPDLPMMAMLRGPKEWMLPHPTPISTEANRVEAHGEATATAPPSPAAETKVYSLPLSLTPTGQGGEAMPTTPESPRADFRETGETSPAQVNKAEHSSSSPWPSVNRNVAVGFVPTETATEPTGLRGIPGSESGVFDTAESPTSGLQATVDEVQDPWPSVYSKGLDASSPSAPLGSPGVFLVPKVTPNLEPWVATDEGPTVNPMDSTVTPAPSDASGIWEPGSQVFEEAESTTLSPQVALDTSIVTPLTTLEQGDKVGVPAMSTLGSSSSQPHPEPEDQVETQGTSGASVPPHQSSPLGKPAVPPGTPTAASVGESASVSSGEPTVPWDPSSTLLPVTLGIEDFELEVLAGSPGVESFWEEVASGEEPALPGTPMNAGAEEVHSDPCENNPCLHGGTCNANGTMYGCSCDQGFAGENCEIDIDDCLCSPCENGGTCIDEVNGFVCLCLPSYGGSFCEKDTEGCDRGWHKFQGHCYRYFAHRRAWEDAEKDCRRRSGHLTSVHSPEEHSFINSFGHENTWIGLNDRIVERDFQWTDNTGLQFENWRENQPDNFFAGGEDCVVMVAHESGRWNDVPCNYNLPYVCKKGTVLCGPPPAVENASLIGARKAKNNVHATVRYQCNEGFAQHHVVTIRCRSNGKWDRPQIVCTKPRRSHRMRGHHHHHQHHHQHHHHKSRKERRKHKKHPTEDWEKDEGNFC
Sequence of Avaren (Actinomycete K97) (chain, as listed by the source): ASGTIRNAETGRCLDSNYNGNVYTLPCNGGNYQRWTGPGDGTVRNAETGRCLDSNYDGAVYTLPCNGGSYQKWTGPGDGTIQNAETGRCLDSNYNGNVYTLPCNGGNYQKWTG
Sequence of SRLC (Mus musculus), Q8VIF6 (Q8VIF6 other isoform, or with tags, fused parts or gaps): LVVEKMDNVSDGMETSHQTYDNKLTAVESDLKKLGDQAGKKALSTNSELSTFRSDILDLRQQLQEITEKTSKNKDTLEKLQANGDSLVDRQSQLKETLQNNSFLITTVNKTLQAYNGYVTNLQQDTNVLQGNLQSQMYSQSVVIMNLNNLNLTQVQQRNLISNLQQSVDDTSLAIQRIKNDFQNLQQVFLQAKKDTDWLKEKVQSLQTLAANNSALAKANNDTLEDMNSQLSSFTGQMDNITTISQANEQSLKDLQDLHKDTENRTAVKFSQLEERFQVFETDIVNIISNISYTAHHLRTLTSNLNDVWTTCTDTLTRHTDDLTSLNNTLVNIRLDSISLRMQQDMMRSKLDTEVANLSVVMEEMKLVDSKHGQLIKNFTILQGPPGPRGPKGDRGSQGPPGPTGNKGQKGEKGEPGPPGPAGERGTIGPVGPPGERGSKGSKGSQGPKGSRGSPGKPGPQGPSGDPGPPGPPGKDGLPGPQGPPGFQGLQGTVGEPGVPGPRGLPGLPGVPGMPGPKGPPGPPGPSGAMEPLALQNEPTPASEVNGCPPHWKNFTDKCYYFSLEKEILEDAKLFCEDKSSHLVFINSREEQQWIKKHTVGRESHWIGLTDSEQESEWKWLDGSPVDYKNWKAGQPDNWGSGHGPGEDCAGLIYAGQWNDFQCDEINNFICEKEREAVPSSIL

In the case of CHI3L1 (Homo sapiens), P36222, the “glycan array binding signal (z-score)” value in assay [1] was -0.113; in assay [2], -0.11.
Turning to MpAFP RI GFP (Marinomonas primoryensis), the “glycan array binding signal (z-score)” value in [1] is -0.16.
As to Neurocan (Homo sapiens), O14594, in the assay with Neu5Ac(a2-6)GalNAc, the “glycan array binding signal (z-score)” value is 0.364.
For PILRb (Mus musculus), Q2YSF2, the “glycan array binding signal (z-score)” value in assay [3] was -0.085; in assay [2], -0.167.
Regarding Siglec-8 (Homo sapiens), Q9NYZ4, the figures for the “glycan array binding signal (z-score)” value in [4] and in assay [5] were -0.164 and -0.473, respectively.
As for “Regenerating Gene IV (Homo sapiens), Q9BYZ8”, the “glycan array binding signal (z-score)” value in assay [6] was 0.532; in [7], -0.332.
As to SRLC (Mus musculus), Q8VIF6, in [6], the “glycan array binding signal (z-score)” value was -0.188.
Consider Avaren (Actinomycete K97), for which, in assay [8], the “glycan array binding signal (z-score)” value was -0.117.

The values are drawn from the supplement of paper PMC8728848.
